Experimental data taken from PubChem BioAssay (NCI).
Values joined by “and” are separate entries in the source; they are usually repeats but may differ in a detail not shown here. Identical values can stand only once. About 79,000 compounds went through this panel and 15% of them were active in at least one assay; those are over-represented in the sample as a whole. Active and inactive are the calls of the source. Cut-off read from the data, not from the text of the source: active = growth inhibition above about 70%; inactive = the rest.

Tests used:
[1] = NCI Yeast Anticancer Drug Screen. Data for the rad52 strain (AID 147);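 note: 0% = growth of vehicle-treated control cultures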; details: S. cerevisiae rad52 mutant growth inhibition, hits give high values
In short: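 DNA repair-defective yeast; compound exposure; growth scored against vehicle controls.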

[2] = NCI Yeast Anticancer Drug Screen. Data for the wt1 strain (AID 149);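 note: 0% = growth of vehicle-treated wt1 cultures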; details: S. cerevisiae wt1 strain (SPY 50644) growth inhibition, hits give high values
In short: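 Growth inhibition read against vehicle controls after compound exposure of the wt1 yeast strain.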

[3] = NCI Yeast Anticancer Drug Screen. Data for the rad50EPP+ strain (AID 151);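 note: 0% = growth of vehicle-treated control cultures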; details: S. cerevisiae rad50 mutant strain, hits give high values
In short: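 rad50EPP+ yeast treated with test compounds. Readout: growth vs vehicle control.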

[4] = NCI Yeast Anticancer Drug Screen. Data for the mgt1 strain (AID 153); details: S. cerevisiae mgt1 mutant growth inhibition, hits give high values
In short: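 Growth inhibition relative to vehicle controls was scored for the mgt1 yeast strain after compound exposure.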

[5] = NCI Yeast Anticancer Drug Screen. Data for the rad50 strain (AID 155);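 note: 0% = growth of vehicle-only cultures of the same strain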; details: S. cerevisiae rad50 strain growth inhibition, hits give high values
In short: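 Readout: growth inhibition relative to vehicle-treated cultures. Compound exposure was carried out in a genetically defined yeast strain deficient in DNA damage repair.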

[6] = NCI Yeast Anticancer Drug Screen. Data for the mec2-1 strain (AID 157); details: S. cerevisiae mec2-1 strain, hits give high values
In short: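 Growth inhibition is read against vehicle-treated controls after compound exposure of the mec2-1 yeast strain, which is defective in DNA damage repair or cell cycle control.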

[7] = NCI Yeast Anticancer Drug Screen. Data for the rad14 strain (AID 159);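 note: 0% = growth of vehicle-treated control cultures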; details: S. cerevisiae rad14 strain growth inhibition, hits give high values
In short: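 Growth inhibition vs vehicle controls; genetically altered yeast strain (DNA damage repair defect) treated with test compounds.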

[8] = NCI Yeast Anticancer Drug Screen. Data for the sgs1 mgt1 strain (AID 161);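 note: 0% = growth of cultures given vehicle only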; details: S. cerevisiae sgs1 mgt1 strain, hits give high values
In short: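 Growth of a repair-deficient yeast mutant was monitored after compound treatment and expressed as inhibition relative to vehicle-treated cultures.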

[9] = NCI Yeast Anticancer Drug Screen. Data for the CLN2oe strain (AID 163);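 note: 0% = growth of vehicle-only control cultures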; details: S. cerevisiae CLN2oe strain, hits give high values
In short: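 Compound-treated yeast; growth vs vehicle ctrl = % inhibition. Genetically altered strain (cell-cycle control).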

[10] = NCI Yeast Anticancer Drug Screen. Data for the bub3 strain (AID 167); details: S. cerevisiae bub3 mutant strain, hits give high values
In short: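 Readout: yeast growth inhibition, expressed relative to vehicle-only wells. The test organism is a mutant strain from a panel with lesions in DNA repair or checkpoint genes.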

[11] = NCI Yeast Anticancer Drug Screen. Data for the wt2 strain (AID 169);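 note: 0% = growth of vehicle-treated yeast cultures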; details: S. cerevisiae wt2 strain growth inhibition, hits give high values
In short: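 Compound exposure of yeast; growth compared with vehicle controls; inhibition reported.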

[12] = NCI Yeast Anticancer Drug Screen. Data for the mlh1 strain (AID 171);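 note: 0% = growth of vehicle-treated control cultures of the same strain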; details: S. cerevisiae mlh1 strain growth inhibition, hits give high values
In short: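 Compounds are applied to a genetically altered yeast strain, and its growth is compared with that of vehicle-treated cultures to give percent inhibition.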

[13] = NCI Yeast Anticancer Drug Screen. Data for the sgs1 strain (AID 173);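 note: 0% = growth of vehicle-only control cultures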; details: S. cerevisiae sgs1 mutant, hits give high values
In short: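 Compounds applied to genetically altered yeast; growth compared with vehicle-treated cultures to give % inhibition.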

[14] = NCI Yeast Anticancer Drug Screen. Data for the mlh1 rad18 strain (AID 175); details: S. cerevisiae mlh1 rad18 strain growth inhibition, hits give high values
In short: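 Cells of a genetically altered yeast strain, deficient in DNA damage repair, were treated with compound. Their growth was then compared with that of vehicle-treated cultures to give inhibition.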

[15] = NCI Yeast Anticancer Drug Screen. Data for the rad18 strain (AID 177); details: S. cerevisiae rad18 mutant growth inhibition, hits give high values
In short: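 Compounds are applied to a repair-deficient yeast strain, and growth is compared with that of vehicle-treated cultures to give percent inhibition.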

[16] = at 5.0 µM (retest, dose inferred, filed as 0.5)
[17] = at 50.0 µM (retest, dose inferred, filed as 5.0)

Measured: growth inhibition

CCc1ccc2c(c1)N(CC(C)CN(C)C)c1ccccc1S2 (stereo not given)
inactive: [1]; at 1.2 µM -5% | [1]; at 3.7 µM -8% | [1]; at 11.0 µM -9% | [1]; at 33.0 µM -1% | [1]; at 100.0 µM 69% | [2]; at 1.2 µM -2% | [2]; at 3.7 µM -4% | [2]; at 11.0 µM -6% | [2]; at 33.0 µM -5% | [2]; at 100.0 µM 32% | [3]; at 1.2 µM -12% | [3]; at 3.7 µM -15% | [3]; at 11.0 µM -23% | [3]; at 33.0 µM -31% | [4]; at 1.2 µM -3% | [4]; at 3.7 µM -4% | [4]; at 11.0 µM -6% | [4]; at 33.0 µM 0% | [5]; at 1.2 µM -4% | [5]; at 3.7 µM -9% | [5]; [16] 2% | [5]; at 11.0 µM -1% | [5]; at 33.0 µM 4% | [5]; [17] 37% | [5]; at 50.0 µM 52.1% | [6]; at 1.2 µM -6% | [6]; at 3.7 µM -8% | [6]; [16] -7% | [6]; at 11.0 µM -12% | [6]; at 33.0 µM -4% | [6]; [17] -27% | [6]; at 50.0 µM -12.1% | [6]; at 100.0 µM 58% | [7]; at 1.2 µM -2% | [7]; at 3.7 µM -4% | [7]; at 11.0 µM -1% | [7]; at 33.0 µM 23% | [8]; [16] -12% | [8]; [17] 23% | [8]; at 50.0 µM 24.3% | [9]; at 1.2 µM -9% | [9]; at 3.7 µM -4% | [9]; at 11.0 µM -10% | [9]; at 33.0 µM 3% | [9]; at 100.0 µM 58% | [10]; at 1.2 µM -3% | [10]; at 3.7 µM 3% | [10]; [16] 2% | [10]; at 11.0 µM 18% | [10]; at 33.0 µM 48% | [10]; [17] 32% | [11]; at 1.2 µM -4% | [11]; at 3.7 µM -4% | [11]; at 11.0 µM -6% | [11]; at 33.0 µM 3% | [12]; at 1.2 µM -2% | [12]; at 3.7 µM -3% | [12]; at 11.0 µM -5% | [12]; at 33.0 µM -23% | [12]; at 100.0 µM 62% | [13]; at 1.2 µM -4% | [13]; at 3.7 µM -5% | [13]; at 11.0 µM -4% | [13]; at 33.0 µM 16% | [14]; [16] -9% | [14]; [17] 63% | [15]; at 1.2 µM -12% | [15]; at 3.7 µM -10% | [15]; at 11.0 µM -8% | [15]; at 33.0 µM 2%
active: [3]; at 100.0 µM 87% | [4]; at 100.0 µM 76% | [5]; at 100.0 µM 82% | [7]; at 100.0 µM 96% | [10]; at 50.0 µM 74% | [10]; at 100.0 µM 74% | [11]; at 100.0 µM 78% | [13]; at 100.0 µM 93% | [14]; at 50.0 µM 83.5% | [15]; at 100.0 µM 85%

c1ccc2[nH]c(-c3cscn3)nc2c1
inactive: [1]; at 1.2 µM -3% | [1]; at 3.7 µM -3% | [1]; at 11.0 µM -3% | [1]; at 33.0 µM 2% | [1]; at 100.0 µM -1% | [2]; at 1.2 µM -1% | [2]; at 3.7 µM -3% | [2]; at 11.0 µM -2% | [2]; at 33.0 µM -5% | [2]; at 100.0 µM -4% | [3]; at 1.2 µM 0% | [3]; at 3.7 µM 0% | [3]; at 11.0 µM 3% | [3]; at 33.0 µM 16% | [3]; at 100.0 µM 29% | [4]; at 1.2 µM -2% | [4]; at 3.7 µM -2% | [4]; at 11.0 µM -5% | [4]; at 33.0 µM -5% | [4]; at 100.0 µM -7% | [5]; at 1.2 µM -2% | [5]; at 3.7 µM 3% | [5]; [16] -19% | [5]; at 11.0 µM -1% | [5]; at 33.0 µM 4% | [5]; [17] -2% | [5]; at 50.0 µM -4.2% and 39.9% | [5]; at 100.0 µM 11% | [6]; at 1.2 µM -2% | [6]; at 3.7 µM -8%
